Results taken from PubChem BioAssay (Tox21).
Records with an inconclusive call do not appear. A call without a number means that no potency is given here. The source made the active and inactive calls. Unless noted, calls follow the shape of the dose curve; as a rule, active = well fitted curve in the direction sought with a large enough effect in the repeat runs; inconclusive = weak or mixed curves; inactive = no such curve, though single readings can be large; an effect the other way counts as inactive or inconclusive.

What was measured:
[1] = biological target: Thyrotropin receptor (Homo sapiens) (UniProt P16473); experiment: qHTS assay to identify small molecule antagonists of the thyroid stimulating hormone receptor (TSHR) signaling pathway (AID 1259385; calls by dose curve; also: nearly all actives have a fitted effect of over 20% in size)
Procedure, shortened: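 Antagonist mode: compound-treated TSHR-expressing HEK293 cells were stimulated with 1.5 ng/mL TSH (final) in presence of Ro20-1724 for 30 min at RT. HTRF cAMP detection after 1 h; each compound tested at 15 concentrations, triplicate.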

[2] = qHTS assay to identify small molecule agonists of the estrogen receptor alpha (ER-alpha) signaling pathway in the presence of an antagonist - cell viability counter screen (AID 1259386);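 also: series mostly up to about 92 µM; cells exposed to compounds for 22 h at 37 °C before the viability read; nearly all actives have a fitted effect of over 30% in size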
Procedure, shortened: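 In this counter screen, compound effects on VM7Luc4E2 viability were tested in the presence of the antagonist ICI-182,780 at 10.0nM final. Compounds were dosed at 15 concentrations, exposure lasted 22hr, and the CellTiter-Fluor signal was read.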

[3] = biological target: Progesterone receptor (Homo sapiens) (UniProt P06401); experiment: qHTS assay to identify small molecule agonists of the progesterone receptor (PR) signaling pathway (AID 1346784; calls by dose curve; also: nearly all actives have a fitted effect of over 30% in size)
Procedure, shortened: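 PR-UAS-bla HEK 293T cells (beta-lactamase reporter under UAS) in 2% charcoal-stripped FBS, dosed with 23 nL compound after 6 hr, incubated 16hr at 37C. LiveBLAzer B/G FRET substrate added, fluorescence read after 2 hours.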

[4] = biological target: Progesterone receptor (Homo sapiens) (UniProt P06401); experiment: qHTS assay to identify small molecule antagonists of the progesterone receptor (PR) signaling pathway (AID 1346795; active = well fitted inhibition curve with a large enough effect in the signal ratio in the repeat runs, not every such curve was filed as active; the % refers to the signal ratio; also: potency is read from the fitted curve at half-maximal effect)
Procedure, shortened: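 PR-UAS-bla HEK293T cells with beta-lactamase reporter under UAS control, in 2% charcoal-stripped FBS, treated with compounds plus 1 nM promegestone (R5020, final) for 16 hr at 37C. Read-out: FRET beta-lactamase substrate fluorescence after 2 hr at room temperature.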

[5] = qHTS assay to identify small molecule antagonists of the progesterone receptor (PR) signaling pathway - cell viability counter screen (AID 1346798); also: series mostly up to about 92 µM; nearly all actives have a fitted effect of over 50% in size
Procedure, shortened: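 PR-UAS-bla HEK293T cells, 3,000/well in 2% charcoal-stripped FBS medium, dosed with compounds plus R5020 agonist and incubated 16 h at 37C. Viability then measured in the same wells by CellTiter-Glo luminescence after 30 min at RT.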

[6] = qHTS assay to identify small molecule agonists of the progesterone receptor (PR) signaling pathway - cell viability counter screen (AID 1346799; calls by dose curve; also: nearly all actives have a fitted effect of over 45% in size; also: potency is read from the fitted curve at half-maximal effect)
Procedure, shortened: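 Counter screen in the PR-UAS-bla HEK293T wells (2% charcoal-stripped FBS, 16 h compound exposure at 37 C) after the bla read. CellTiter-Glo added, 30 min at room temperature, luminescence read as cell viability.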

[7] = qHTS assay to identify small molecule antagonists of the TGF-beta/Smad signaling pathway - cell viability counter screen (AID 1346824); also: nearly all actives have a fitted effect of over 50% in size
Procedure, shortened: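 Cytotoxicity counter-screen run in the same wells as the beta-lactamase Smad reporter read: CellTiter-Glo luminescence after 30 min at room temperature. HEK 293T SBE-bla cells had 5 hr compound exposure at 37 C with TGF-beta1 (0.25 ng/mL stock).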

[8] = qHTS assay to identify small molecule agonists of the TGF-beta/Smad signaling pathway - cell viability counter screen (AID 1346829); also: top concentration of the series differs between compounds; nearly all actives have a fitted effect of over 45% in size
Procedure, shortened: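 Tox21 qHTS format: SBE-bla HEK 293T cells treated with DMSO-dissolved compounds for 5 hr; CellTiter-Glo luminescence after 30 min at room temperature.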

[9] = qHTS assay to identify small molecule agonists of the TGF-beta/Smad signaling pathway (AID 1346859; active = well fitted activation curve with a large enough effect in the signal ratio in the repeat runs, not every such curve was filed as active; the % refers to the signal ratio; also: series mostly up to about 77 µM)
Procedure, shortened: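 SBE-bla HEK293T cells plated overnight, then compound exposure for 5 h at 37 C. Beta-lactamase reporter read with LiveBLAzer B/G FRET substrate after 2 h at room temperature, fluorescence at 405 nm excitation, 460/530 nm emission.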

[10] = Human pregnane X receptor (PXR) small molecule agonists, qHTS cell viability counter screen (AID 1346977); also: nearly all actives have a fitted effect of over 50% in size
Procedure, shortened: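 PXR-Luc HepG2 cells (2,000/well, 5% charcoal-stripped FBS) preincubated 5 hr, then exposed to compounds 24 hr at 37 C. Viability read in the same wells by CellTiter-Fluor fluorescence, reagent added at 23 hr, 1 hr incubation.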

[11] = Caspase-3/7 induction in CHO-K1 cells by small molecules, qHTS assay (AID 1346980); also: nearly all actives have a fitted effect of over 15% in size
Procedure, shortened: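 Luminescent Caspase-Glo 3/7 read (30min, room temperature) quantified apoptosis induction. Cells were wild-type CHO-K1, treated with compound for 17hr at 37 C and 5% CO2.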

[12] = Caspase-3/7 induction in HepG2 cells by small molecules, qHTS cell viability counter screen (AID 1346981); also: series mostly up to about 92 µM; nearly all actives have a fitted effect of over 30% in size
Procedure, shortened: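 In this quantitative HTS counter screen, compounds delivered in DMSO were left on unmodified HepG2 cells for 16 hr at 37 C. Viability was then determined fluorometrically with CellTiter-Fluor, in parallel with caspase-3/7 induction in the same wells.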

[13] = biological target: Nuclear receptor subfamily 1 group I member 2 (Homo sapiens) (UniProt O75469); experiment: Human pregnane X receptor (PXR) small molecule agonists, qHTS assay (AID 1346982); also: nearly all actives have a fitted effect of over 35% in size; also: potency is read from the fitted curve at half-maximal effect
Procedure, shortened: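 Reporter HepG2 cells expressing PXR-Luc are cultured in charcoal-stripped FBS (5%), treated with compounds for 24 hr at 37 C, and assayed by ONE-Glo luminescence after 30 min at room temperature.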

[14] = biological target: Thyrotropin-releasing hormone receptor (Homo sapiens) (UniProt P34981); experiment: qHTS assay to identify small molecule antagonists of the thyrotropin-releasing hormone receptor (TRHR) signaling pathway (AID 1346877; active = well fitted inhibition curve with a large enough effect in the repeat runs, not every such curve was filed as active; also: series mostly up to about 51 µM)
Procedure, shortened: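 Kinetic fluorescence (3 min, 1 s resolution) following stimulation with TRH at 1 nM final; HEK293 cells bearing human TRHR; 5 min compound preincubation at RT; concentration-response over 15 points, triplicates.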

[15] = biological target: Thyrotropin-releasing hormone receptor (Homo sapiens) (UniProt P34981); experiment: qHTS assay to identify small molecule agonists of the thyrotropin-releasing hormone receptor (TRHR) signaling pathway (AID 1346891; calls by dose curve; also: series mostly up to about 58 µM)
Procedure, shortened: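 HEK293 cells expressing TRHR plated 18 h at 37 C/5% CO2, calcium dye-loaded 2 h at 37 C, then compound added (agonist mode); kinetic calcium fluorescence read 3 min at 1 s intervals; 15 concentrations in triplicate.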

[16] = Caspase-3/7 induction in HepG2 cells by small molecules, qHTS assay (AID 1346978); also: nearly all actives have a fitted effect of over 15% in size
Procedure, shortened: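 Caspase-3/7 induction was measured by Caspase-Glo 3/7 luminescence (30 min, room temperature) after a 17 hr compound exposure of wild-type HepG2 cells seeded at 2,000 per well and pre-incubated 5 hr.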

[17] = Caspase-3/7 induction in CHO-K1 cells by small molecules, qHTS cell viability counter screen (AID 1346979); also: nearly all actives have a fitted effect of over 35% in size
Procedure, shortened: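 Wild-type CHO-K1 cells (1,500/well) treated with compound after 5 h plating; after 16 h at 37C, viability read as CellTiter-Fluor fluorescence following 1 h reagent incubation, in the same wells as the caspase read.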

Sequence of Thyrotropin-releasing hormone receptor (Homo sapiens) (P34981 whole entry, looked up): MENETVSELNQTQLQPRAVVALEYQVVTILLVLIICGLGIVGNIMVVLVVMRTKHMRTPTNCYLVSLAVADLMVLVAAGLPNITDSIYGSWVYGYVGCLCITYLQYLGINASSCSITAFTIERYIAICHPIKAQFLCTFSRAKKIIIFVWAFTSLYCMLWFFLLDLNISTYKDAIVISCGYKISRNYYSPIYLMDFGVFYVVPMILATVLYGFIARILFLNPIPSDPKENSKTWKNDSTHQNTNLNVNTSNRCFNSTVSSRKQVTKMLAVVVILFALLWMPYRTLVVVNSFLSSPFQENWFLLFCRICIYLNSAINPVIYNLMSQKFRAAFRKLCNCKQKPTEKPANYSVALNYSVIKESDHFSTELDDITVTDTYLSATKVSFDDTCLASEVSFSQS
Sequence of Thyrotropin receptor (Homo sapiens) (P16473 whole entry, looked up): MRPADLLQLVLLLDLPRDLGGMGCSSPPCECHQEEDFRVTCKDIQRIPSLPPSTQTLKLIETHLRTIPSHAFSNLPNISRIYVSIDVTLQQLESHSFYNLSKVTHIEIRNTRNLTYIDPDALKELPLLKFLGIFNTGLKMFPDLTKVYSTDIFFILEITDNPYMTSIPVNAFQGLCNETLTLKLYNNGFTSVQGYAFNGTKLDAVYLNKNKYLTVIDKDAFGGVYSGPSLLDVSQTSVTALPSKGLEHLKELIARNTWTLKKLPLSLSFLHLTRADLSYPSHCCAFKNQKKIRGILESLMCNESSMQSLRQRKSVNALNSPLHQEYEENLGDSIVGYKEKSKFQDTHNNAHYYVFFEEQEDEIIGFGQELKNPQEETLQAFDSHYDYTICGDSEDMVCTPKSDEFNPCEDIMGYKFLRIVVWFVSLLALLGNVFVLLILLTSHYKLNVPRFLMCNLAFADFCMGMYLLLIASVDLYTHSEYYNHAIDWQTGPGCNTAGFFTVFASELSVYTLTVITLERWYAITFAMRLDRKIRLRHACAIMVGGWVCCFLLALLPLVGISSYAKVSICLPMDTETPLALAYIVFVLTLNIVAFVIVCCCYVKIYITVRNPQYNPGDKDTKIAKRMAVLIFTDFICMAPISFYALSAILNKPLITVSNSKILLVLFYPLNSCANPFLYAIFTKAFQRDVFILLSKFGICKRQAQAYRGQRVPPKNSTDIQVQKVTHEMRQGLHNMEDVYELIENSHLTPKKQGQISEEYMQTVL
Sequence of Nuclear receptor subfamily 1 group I member 2 (Homo sapiens) (O75469 whole entry, looked up): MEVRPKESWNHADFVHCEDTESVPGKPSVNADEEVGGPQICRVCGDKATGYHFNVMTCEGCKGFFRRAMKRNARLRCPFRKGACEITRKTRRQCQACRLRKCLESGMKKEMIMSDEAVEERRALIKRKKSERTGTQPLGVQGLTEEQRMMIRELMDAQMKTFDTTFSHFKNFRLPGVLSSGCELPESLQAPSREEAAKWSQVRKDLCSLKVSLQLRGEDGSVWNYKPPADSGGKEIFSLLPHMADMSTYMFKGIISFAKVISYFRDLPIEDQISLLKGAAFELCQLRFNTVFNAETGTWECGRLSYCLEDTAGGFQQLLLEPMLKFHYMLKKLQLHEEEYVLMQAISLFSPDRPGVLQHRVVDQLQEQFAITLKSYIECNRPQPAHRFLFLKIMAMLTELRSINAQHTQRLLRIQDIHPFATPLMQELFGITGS
Sequence of Progesterone receptor (Homo sapiens) (P06401 whole entry, looked up): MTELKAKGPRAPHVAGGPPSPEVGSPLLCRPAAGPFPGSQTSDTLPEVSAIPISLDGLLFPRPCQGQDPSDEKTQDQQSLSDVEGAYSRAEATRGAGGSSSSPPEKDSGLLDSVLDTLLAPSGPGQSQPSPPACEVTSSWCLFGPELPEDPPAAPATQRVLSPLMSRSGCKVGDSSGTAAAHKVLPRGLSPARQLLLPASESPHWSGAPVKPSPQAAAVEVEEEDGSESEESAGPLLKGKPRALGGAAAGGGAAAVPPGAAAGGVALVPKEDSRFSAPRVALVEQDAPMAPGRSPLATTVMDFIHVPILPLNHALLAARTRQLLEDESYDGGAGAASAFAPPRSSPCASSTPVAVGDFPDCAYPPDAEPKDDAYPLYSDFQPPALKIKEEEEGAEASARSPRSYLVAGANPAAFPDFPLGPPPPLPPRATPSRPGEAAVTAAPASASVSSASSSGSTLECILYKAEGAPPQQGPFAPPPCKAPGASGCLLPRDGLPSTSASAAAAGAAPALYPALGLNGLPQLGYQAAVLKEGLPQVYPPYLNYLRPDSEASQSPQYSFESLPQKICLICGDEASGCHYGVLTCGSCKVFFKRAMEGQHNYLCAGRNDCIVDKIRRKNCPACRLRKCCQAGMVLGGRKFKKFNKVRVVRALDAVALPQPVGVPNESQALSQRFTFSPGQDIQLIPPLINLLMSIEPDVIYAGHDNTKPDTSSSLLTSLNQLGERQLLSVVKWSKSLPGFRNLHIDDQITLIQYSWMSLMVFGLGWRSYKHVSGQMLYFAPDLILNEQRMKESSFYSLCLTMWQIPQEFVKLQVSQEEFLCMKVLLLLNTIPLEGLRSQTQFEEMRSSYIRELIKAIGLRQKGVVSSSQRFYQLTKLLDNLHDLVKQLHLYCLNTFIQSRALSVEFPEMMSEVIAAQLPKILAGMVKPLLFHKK

| SMILES | Potency [1] | Potency [2] | Potency [3] | Potency [4] | Potency [5] | Potency [6] | outcome [7] | outcome [8] | outcome [9] | Potency [10] | Potency [11] | Potency [12] | Potency [13] | outcome [14] | outcome [15] | Potency [16] | Potency [17] |
| --- | --- | --- | --- | --- | --- | --- | --- | --- | --- | --- | --- | --- | --- | --- | --- | --- | --- |
| CC(C)(C)N | inactive | inactive | inactive | inactive | inactive | inactive | inactive | inactive | inactive | inactive | inactive | inactive | inactive |  |  |  |  |
| Cc1ccccc1CCO | inactive | inactive | inactive | inactive | inactive | inactive | inactive |  | inactive | inactive | inactive | inactive | inactive | inactive | inactive | inactive | inactive |
| CC(O)C(C)O (stereo unspecified) | inactive | inactive | inactive | inactive | inactive | inactive | inactive | inactive | inactive | inactive | inactive | inactive | inactive | inactive | inactive | inactive |  |
| O=c1c2ccccc2oc2ccccc12 | inactive | inactive | inactive | inactive | inactive | inactive | inactive | inactive | inactive | inactive | inactive | inactive | inactive | inactive | inactive | inactive | inactive |
| Cc1cc(SC2=C(O)C[C@@](CCc3ccc(N)cc3)(C(C)C)OC2=O)c(C(C)(C)C)cc1CO | inactive | inactive | inactive | inactive | inactive | inactive | inactive |  |  |  | inactive | inactive | 30.6 µM (active) | inactive | inactive | inactive | inactive |
| CC1(C)C(=O)NC(=O)N1CO | inactive | inactive | inactive | inactive | inactive | inactive | inactive | inactive | inactive | inactive |  | inactive | inactive |  |  |  |  |
| CC(O)CN (stereo unspecified) | inactive | inactive | inactive | inactive | inactive | inactive |  | inactive | inactive | inactive | inactive | inactive | inactive | inactive | inactive | inactive | inactive |
| COc1ccc(C(=O)Nc2ccccc2)cc1[N+](=O)[O-] | inactive | inactive | inactive | 54.9 µM (active) | inactive | inactive | inactive | inactive |  | inactive | inactive | inactive | 30.9 µM (active) | inactive | inactive | inactive |  |
| CCOc1ccccc1O | inactive | inactive | inactive | inactive | inactive | inactive | inactive | inactive | inactive | inactive | inactive | inactive | inactive | inactive | inactive | inactive | inactive |
| O=C(OCCOCCOCCOC(=O)c1ccccc1)c1ccccc1 | inactive | inactive | inactive | inactive | inactive | inactive | inactive |  | inactive |  | inactive | inactive | 27.3 µM (active) | inactive | inactive | inactive | inactive |
| CCCC(=O)OCc1ccccc1 | inactive | inactive | inactive | inactive | inactive | inactive | inactive |  |  | inactive | inactive | inactive | inactive | inactive | inactive | inactive | inactive |
| Cc1ccc2c(Cl)cc(Cl)c(O)c2n1 | inactive | inactive | inactive | inactive | inactive | inactive | inactive | inactive | inactive | inactive | inactive | inactive | inactive | inactive | inactive | inactive | inactive |
| CC(C)=CCC[C@H](C)CCO | inactive | inactive | inactive | inactive | inactive | inactive | inactive | inactive | inactive | inactive |  | inactive | inactive | inactive | inactive | inactive | inactive |
| CCCCOc1ccc(N)cc1 | inactive | inactive | inactive | inactive | inactive | inactive | inactive | inactive | inactive | inactive | inactive | inactive | 54.5 µM (active) |  | inactive |  | inactive |
| Nc1ncnc2c1ncn2[C@@H]1O[C@H](CO)[C@@H](O)[C@H]1O | inactive | inactive | inactive | inactive | inactive | inactive | inactive | inactive | inactive | inactive | inactive | inactive |  |  | inactive | inactive |  |
| CC(=O)Nc1ccn(C2COC(COC(=O)c3ccccc3)O2)c(=O)n1 (stereo unspecified) | inactive | inactive | inactive | inactive | inactive | inactive | inactive | inactive |  | inactive | inactive | inactive | inactive | inactive | inactive | inactive |  |
| NC(=O)c1ccccc1 | inactive | inactive | inactive | inactive | inactive | inactive | inactive | inactive | inactive | inactive |  | inactive | inactive |  | inactive | inactive | inactive |
| CC1(C)[C@@H]2CC[C@]3(C2)[C@@H]1C(=O)CCC3(C)C | inactive | inactive | inactive | inactive | inactive | 27.3 µM (active) | inactive | inactive |  | inactive | inactive | inactive | 9.69 µM (active) |  |  | inactive |  |
